NS1 inh: blocks influenza NS1 protein function; Potency, µM (top dose mostly 46.1 µM); 270,000 compounds, 0.4% hits; AID 2326; calls by dose curve; also: actives are rising curves; nearly all actives have a fitted effect of over 50% in size
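A cell-based growth assay was used: compounds that relieve NS1-induced slow growth of budding yeast raise OD600. Assay medium was yeast nitrogen base with ammonium sulphate and -URA supplement, pH 6.0, with 2% galactose.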
Cruzain noTriton: cruzain (T. cruzi) inhibition without detergent | P25779 | purified cruzain, Z-FR-AMC fluorescence, no detergent | Potency, µM, most hits filed as inhibitors | 200,000 compounds, 2.3% hits; also: nearly all actives have a fitted effect of over 40% in size
Target sequence (P25779 123-467 limits assumed): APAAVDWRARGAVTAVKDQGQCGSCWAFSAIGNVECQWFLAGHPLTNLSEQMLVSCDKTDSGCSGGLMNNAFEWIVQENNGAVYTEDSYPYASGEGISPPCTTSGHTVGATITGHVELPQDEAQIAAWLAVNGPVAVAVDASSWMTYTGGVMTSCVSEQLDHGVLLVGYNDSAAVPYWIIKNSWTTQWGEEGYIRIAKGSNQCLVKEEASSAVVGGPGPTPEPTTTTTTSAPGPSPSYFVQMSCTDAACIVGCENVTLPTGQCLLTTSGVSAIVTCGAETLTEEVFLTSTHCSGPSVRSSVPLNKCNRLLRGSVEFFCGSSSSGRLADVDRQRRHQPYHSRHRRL
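Detergent-free condition (0.00005% Triton X-100) in acetate buffer pH 5.5 with DTT. 1.5 nM enzyme and compound were pre-mixed 15 min, then 2 uM Z-FR-AMC substrate added; reaction progress from fluorescence change between first and third reads (60 s).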
Cruzain inh Det: blocks cruzain activity in presence of Triton detergent | purified cruzain, Z-FR-AMC fluorescence, 0.01% Triton | AID 1478 | P25779 | Potency, µM, actives largely listed as inhibitors | 200,000 compounds, 0.43% hits; also: nearly all actives have a fitted effect of over 40% in size
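Steps: dispense cruzain (1.5 nM final) in acetate buffer pH 5.5 with DTT and 0.01% Triton X-100; pin-transfer compounds; incubate 15 min RT; add Z-FR-AMC (2 uM final); read fluorescence every 30 s, using the 60 s intensity change.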
Each line names hits and unclear results; the compound was inactive in the other large screens. Shown is part of a subset that was picked to be rich in hits. Unless noted, calls follow the shape of the dose curve; as a rule, active = well fitted curve in the direction sought with a large enough effect; inconclusive = small, poorly fitted or top-dose-only effect, or another doubt; inactive = no such curve, though single readings can be large; an effect the other way counts as inactive or inconclusive.

Cc1ccc2oc(-c3cccc(NC(=O)/C=C/c4cccc([N+](=O)[O-])c4)c3C)nc2c1	Cruzain noTriton 16µM
CC12CC[C@@](C(=O)O)(C(=O)C1=O)C2(C)C	none (no result: NS1 inh)
CC(C)(C)NC(=O)Cn1nnc(-c2ccc(OCc3c(F)cccc3Cl)cc2)n1	none (no result: Cruzain noTriton, Cruzain inh Det)
Cc1cccc(-c2cc(-c3ccccc3)nc(SCC(=O)Nc3ccccc3)c2C#N)c1	none (no result: NS1 inh)
Cc1cccc(C(=O)Nc2ccc(-c3nc4cc(C(C)C)ccc4o3)cc2)c1	none (no result: NS1 inh)
CCCNC(=O)/C(C#N)=C1\N=C(NC(=O)c2ccco2)c2ccccc21	none (no result: Cruzain noTriton, Cruzain inh Det)
COc1ccccc1N1CCN(C(=O)C2CCN(S(=O)(=O)Cc3ccccc3)CC2)CC1	Cruzain noTriton inconclusive (no result: NS1 inh)
CC(=O)N[C@@H](CC(C)C)C(=O)O	none (no result: NS1 inh)
CCC(=O)OCC(=O)Nc1ncc(C(F)(F)F)cc1Cl	none (no result: Cruzain noTriton, Cruzain inh Det)
O=C(Cc1ccccc1)Nc1ccc(N2CCOCC2)cc1	none (no result: Cruzain noTriton, Cruzain inh Det)
CC(=O)c1ccc(NC(=O)CN2C(=O)/C(=C/C=C/c3ccccc3)SC2=S)cc1	Cruzain noTriton 10µM
N#CCc1ccccc1	none (no result: NS1 inh)
CC(C)c1ccc(C2Sc3ccccc3NC3=C2C(=O)c2ccccc23)cc1 (stereo not drawn)	Cruzain noTriton 10µM (no result: NS1 inh)
CCN(CC)CCCNC(=S)N1CCN(c2nc3ccccc3n2CC)CC1	none (no result: Cruzain noTriton, Cruzain inh Det)
CC[C@H](C)[C@@H](NC(=O)O[C@@H]1Cc2cc(OC)ccc2O[C@H]1c1cccc(OC)c1)C(=O)OC	none (no result: NS1 inh)
COC(=O)c1sc2cccc(F)c2c1S(=O)(=O)Nc1cc(C)c(Cl)cc1OC	none (no result: NS1 inh)
CC1=NN2C(=N)/C(=C\c3ccc(SCc4ccccc4)o3)C(=O)N=C2S1	Cruzain noTriton 7.9µM
CC(C)CCn1c(SCc2c(F)cccc2Cl)nc2ccsc2c1=O	none (no result: NS1 inh)
O=P(O)(OP(=O)(O)c1ccccc1)c1ccccc1 (tested in a mixture with another compound)	none
Cc1cc(Nc2cccc(C(F)(F)F)c2)n2nc(C)nc2n1	none
O=[N+]([O-])c1ccc2c(c1)c(S(=O)(=O)O)cc1nonc12	none
CC(C)(C)OC(=O)N[C@@H](Cc1ccccc1)c1nnc(SCC(=O)c2ccc(Cl)cc2)o1	Cruzain noTriton inconclusive
Cc1nc2ccccn2c(=O)c1NC(=O)c1ccccc1Cl	none (no result: NS1 inh)
COc1ccc2nc(NC(=O)c3ccc(-c4cccc([N+](=O)[O-])c4)o3)sc2c1	NS1 inh inconclusive, Cruzain noTriton 13µM
COc1cc2c(cc1OC)[C@]13CC[N@+]4(C)CC5=CCO[C@H]6CC(=O)N2[C@@H]1C6[C@@H]5C[C@]34O (stereo partly drawn)	none
O=C1CSC(=S)N1/N=C/C=C/c1ccccc1	Cruzain noTriton 32µM, Cruzain inh Det inconclusive
Cc1cccn2c(=O)c3cc(C(=O)NC4CCCCC4)c(=N)n(Cc4ccc(F)cc4)c3nc12	none (no result: Cruzain noTriton, Cruzain inh Det)
Cc1cc(C)nc(NC(=O)CSc2nn(-c3ccccc3)c(=S)s2)n1	none (no result: Cruzain noTriton, Cruzain inh Det)
O=c1oc2ccccc2cc1-c1csc(Nc2nc3ccc(F)cc3s2)n1	none
O=[N+]([O-])c1ccc(S(=O)(=O)Cc2ccccc2)c2nonc12	none
O=[N+]([O-])c1ccc(NCCO)c(OCCO)c1	none (no result: NS1 inh)
Cc1cccc(NC(=O)c2cc(-c3ccc(C)s3)nc3ccccc23)n1	Cruzain noTriton 20µM
CCOC(=O)c1c(NC(=O)/C=C/c2ccc(OCC)cc2)sc2c1CCCC2	none (no result: NS1 inh)
COc1ccc(-c2cc(-c3ccccc3)nc(SCC(=O)Nc3ncc(C)s3)c2C#N)cc1	Cruzain noTriton 7.9µM
Cc1cccc(CNc2nc(-c3ccccc3CN(C)C)nc3ccccc23)c1	none (no result: NS1 inh)
Cc1ccc(S(=O)(=O)N/N=c2\oc3ccccc3cc2C(=O)Nc2cccc(C)c2)cc1	Cruzain noTriton 7.94µM
Cc1sc(NC(=O)c2cc(-c3ccccc3)nc3ccccc23)c(C(N)=O)c1C	none
O=C(NCc1ccc2c(c1)CCN2C(=O)c1ccncc1)c1cccc(Cl)c1	none (no result: NS1 inh)
Cc1cccn2c(=O)c3cc(C(=O)NCC4CCCO4)c(=N)n(Cc4cccnc4)c3nc12 (stereo not drawn)	Cruzain noTriton inconclusive, Cruzain inh Det 22µM
CCCCNc1c2c(nc3c(-c4ccccc4)c(C)nn13)CCC2	Cruzain noTriton 7.9µM
Cc1cc(C(=O)CSc2nn(-c3ccccc3)c(=S)s2)c(C)n1Cc1ccco1	NS1 inh inconclusive, Cruzain noTriton 25µM
COC(=O)[C@H]1C(=O)[C@H](C(=O)OC)[C@@H]2CC[C@H]1N2C	none
CCc1cccc(CC)c1NC(=O)C1SC(=Nc2ccccc2C)C(c2nc3ccccc3s2)=C1N (stereo not drawn)	Cruzain noTriton 6.3µM
O=C(Nc1ccc2c(c1)oc1ccccc12)c1ccc2c(c1)OCO2	Cruzain noTriton inconclusive
Cc1ccccc1-c1cc(C(=O)Nc2sc(C(=O)OC(C)C)c(C)c2C#N)c2ccccc2n1	Cruzain noTriton 10µM
O=C(Nc1cccc2ccccc12)c1nn(C23CC4CC(CC(C4)C2)C3)cc1Br	Cruzain noTriton 10µM
O=C(c1ccco1)N1CCN(c2ncnc3c(-c4ccc(Cl)cc4)nsc23)CC1	none (no result: Cruzain noTriton, Cruzain inh Det)
CCOC(=O)c1c(NC(=O)CSc2nnc(-c3c[nH]c4ccccc34)n2CCOC)sc2c1CCCCC2	none
O=C(N/N=C/c1ccccc1Br)c1ccc(CSc2cccc3cccnc23)cc1	Cruzain noTriton 10µM
CCCC[C@@H](C=O)NC(=O)[C@H](CC(C)C)NC(=O)[C@H](CC(C)C)NC(C)=O	Cruzain noTriton 0.0032µM, Cruzain inh Det inconclusive (no result: NS1 inh)
CC(C)Oc1ccc(C(=O)Nc2ccc(N3CCCC3)cc2)cc1	NS1 inh inconclusive, Cruzain noTriton 4µM
CC(=O)Nc1nc2ccccc2n1CCOc1ccccc1	none
CCCn1c2c(c(O)c(C(=O)NCc3ccccc3)c1=O)CCCC2	none
CC(C)c1ccc(S(=O)(=O)c2cn(Cc3ccc(F)cc3)c3cc4c(cc3c2=O)OCO4)cc1	Cruzain noTriton inconclusive
COc1ccc(C(=O)COC(=O)CNC(=O)c2cccc(OC(F)F)c2)cc1	none (no result: Cruzain noTriton, Cruzain inh Det)
O=c1cc(-c2ccc(O)c(O)c2)oc2ccccc12	Cruzain noTriton inconclusive (no result: NS1 inh)
N#C/C(=C\c1ccccc1[N+](=O)[O-])c1nc(C2CC2)cs1	none
CCc1ccc(C(=O)c2cn(CC(=O)Nc3cccc(OC)c3)c3ccc(OC)cc3c2=O)cc1	none (no result: NS1 inh)
S=C(Nc1ccccc1)Nc1nc2ccccc2n1CCOc1ccccc1	Cruzain noTriton 10µM
O=C(/C=C/c1ccc(Cl)cc1Cl)c1nc2ccccc2[nH]1	Cruzain noTriton 7.9µM
COc1ccc(N2CCC(CNC(=S)Nc3cccc(OC)c3)C2)cc1 (stereo not drawn)	Cruzain noTriton 31.6µM
Cc1ccc(S(=O)ON2CCC(C(=O)O)(c3ccccc3)CC2)cc1 (stereo not drawn)	none
Cc1ccc(-c2nsc3c(N4CCN(C(=O)c5ccco5)CC4)ncnc23)cc1	NS1 inh 3.55µM, Cruzain noTriton inconclusive
Oc1cccc(/C=N/Nc2cccc3cccnc23)c1	none (no result: Cruzain noTriton, Cruzain inh Det)
Cn1c(C(=O)Nc2ccc3c(c2)OCCO3)cc2sccc21	Cruzain noTriton inconclusive

Screens from PubChem.
